Out of some 310,000 compounds screened, about 14,000 (4.5%) showed an effect of 50% or more. The effect is printed as a negative number. The full list was thinned out, with strong results kept by preference. Where a SMILES comes first, the peptide text is derived from it. The star is where a group is joined. Boc = CC(C)(C)OC(=O)*; OtBu = CC(C)(C)O*
Target: human ether-à-go-go-related gene (hERG) potassium channel (human, UniProt Q12809)
Experiment: primary screen, population patch clamp on CHO cells stably expressing hERG; higher = less effect of the substance
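Note: peak tail current of the secondary pulse compared with the same well before compound.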

Chain of human ether-à-go-go-related gene (hERG) potassium channel (Q12809 whole entry, looked up): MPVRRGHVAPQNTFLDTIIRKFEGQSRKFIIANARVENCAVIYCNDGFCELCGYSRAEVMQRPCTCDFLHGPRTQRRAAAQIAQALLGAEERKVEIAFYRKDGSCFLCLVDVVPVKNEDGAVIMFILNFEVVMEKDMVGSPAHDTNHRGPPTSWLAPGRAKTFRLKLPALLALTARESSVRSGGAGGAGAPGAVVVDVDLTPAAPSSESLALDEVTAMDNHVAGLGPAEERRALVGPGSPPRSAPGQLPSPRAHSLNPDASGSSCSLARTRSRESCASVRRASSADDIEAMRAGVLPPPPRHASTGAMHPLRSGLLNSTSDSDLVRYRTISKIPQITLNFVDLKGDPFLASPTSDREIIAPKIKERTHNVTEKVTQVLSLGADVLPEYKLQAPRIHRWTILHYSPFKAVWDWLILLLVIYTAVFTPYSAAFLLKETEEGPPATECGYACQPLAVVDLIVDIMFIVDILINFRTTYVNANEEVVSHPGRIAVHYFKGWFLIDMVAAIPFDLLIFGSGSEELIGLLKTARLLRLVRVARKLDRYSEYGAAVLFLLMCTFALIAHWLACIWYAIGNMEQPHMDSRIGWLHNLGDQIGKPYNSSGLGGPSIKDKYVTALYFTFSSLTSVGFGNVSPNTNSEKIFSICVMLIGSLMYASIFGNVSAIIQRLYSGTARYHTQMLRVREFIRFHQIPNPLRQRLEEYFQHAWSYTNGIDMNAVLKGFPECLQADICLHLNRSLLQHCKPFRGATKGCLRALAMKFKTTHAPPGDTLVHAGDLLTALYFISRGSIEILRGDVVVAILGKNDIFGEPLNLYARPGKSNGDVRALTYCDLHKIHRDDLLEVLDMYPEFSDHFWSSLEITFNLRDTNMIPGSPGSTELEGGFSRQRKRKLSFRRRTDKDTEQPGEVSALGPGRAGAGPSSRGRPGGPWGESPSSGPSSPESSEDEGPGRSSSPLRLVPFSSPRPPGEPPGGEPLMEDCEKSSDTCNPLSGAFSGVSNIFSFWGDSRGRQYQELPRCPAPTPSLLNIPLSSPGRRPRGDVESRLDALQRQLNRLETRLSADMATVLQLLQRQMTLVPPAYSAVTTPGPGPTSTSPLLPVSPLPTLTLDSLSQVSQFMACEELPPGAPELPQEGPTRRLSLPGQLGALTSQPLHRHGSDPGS

Compound | hERG current change (%, negative = inhibition) at 10uM [%]
C=CCc1ccc(OCCOCCOc2cccc3ccc(C)nc23)c(OC)c1.O=C(O)C(=O)O | -61.6
C#CCNC(=O)C1=C[C@@H](c2coc3ccccc3c2=O)C[C@@H](OCCCCO)O1 | 1.71
COc1ccc([C@@H]2CC=C(C(=O)O)[C@H](c3ccc(F)cc3)N2S(=O)(=O)c2ccc(C)cc2)cc1OC | 10.5
COc1ccc(-c2nc(CSCC(=O)NC3CCN(Cc4ccccc4)CC3)c(C)o2)cc1OC | -40.9
COc1ccc(-n2c(-c3ccc(Br)cc3)nc(=S)c3c2CCCC3)cc1 | -1.32
Cc1nc(C)c(C(=O)C2=C(O)C(=O)N(CCN3CCOCC3)C2c2cccs2)s1 (centres unmarked) | 5.12
Nc1c(C(=O)Nc2ccc(Cl)c(C(=O)O)c2)sc2nc3c(cc12)CCCC3 | -3.17
COc1ccc(CCCc2nnc(SCC(=O)Nc3cc(C)ccc3C)o2)cc1 | 0.676
COc1ccc(CCNC(=O)CSCc2ccc([N+](=O)[O-])cc2)cc1 | -44.8
O=C1c2ccccc2C(=O)N1OCCOCCOCCON1C(=O)c2ccccc2C1=O | -29.2
COc1ccc(-n2c(-c3ccc(Br)cc3)c[n+]3c2CCC3)cc1.[Br-] | -56
O=C(Cn1ncc2c(=O)oc3ccccc3c21)NCCN1CCN(c2ccccc2F)CC1 | -28.4
CS(=O)(=O)N1CCN(c2ccc(NC(=O)c3ccc(-c4ccc(Cl)cc4)o3)cc2)CC1 | -10.6
CCCS(=O)(=O)N1CCCC(C(=O)NCc2ccc(C)cc2)C1 (centres unmarked) | 4.91
O=C1OC(c2ccc(Br)cc2)=N/C1=C\c1ccco1 | 26.3
N#C/C(=C\c1ccc(N2CCCC2)c([N+](=O)[O-])c1)c1nc2ccccc2[nH]1 | -35.5
CC(C)NS(=O)(=O)c1ccc(CCC(=O)Nc2ccc3c(c2)OCO3)cc1 | 1.66
CC1(c2ccccc2)CC(C)(C)N2C(=O)/C(=C3\SC(=S)NC3=O)c3cccc1c32 (centres unmarked) | -0.561
CC(C)CN(CCCNC(=O)CN1C(=O)COc2ccc(S(=O)(=O)N3CCCCCC3)cc21)CC(C)C | -52

Compound | hERG current change (%, negative = inhibition) at 10uM [%]
CCN1CCN(c2ccc(S(=O)(=O)N3CCCCC3)cc2NC(=O)/C=C/c2cc(OC)ccc2OC)CC1 | -52.7
COc1ccc(Nc2nc(N)nc(CN3CCc4ccccc4C3)n2)cc1 | -56.4
Cc1cccc(OCC(=O)Nc2ccc(N3CCN(C(=O)c4ccco4)CC3)cc2)c1 | -28.1
O=C(Nc1ccc(CN2CCCCC2)cc1)c1ccc2c(c1)OCO2 | -64.3
CC(Oc1ccccc1)C(=O)N1CCN(c2ccc(N3CCCCC3)nn2)CC1 (centres unmarked) | -28.5
O=C(CCC1CCCCC1)Nc1ccccc1O | 3.23
COC(=O)CN1C(=O)C(O)(CC(=O)c2cccc(Br)c2)c2ccccc21 (centres unmarked) | -11.7
CC(C)CN(C(=O)c1cccc(S(=O)(=O)N2CCCCC2)c1)C1CCS(=O)(=O)C1 (centres unmarked) | 0.956
O=S(=O)(Nc1c(O)ccc2ccccc12)c1cccc2ccccc12 | 6.79
Cn1nnnc1P(=O)(c1ccccc1)c1ccccc1 | 7.84
COc1ccc(C)cc1NC(=O)NC1CCCCCCC1 | 21
CNCc1ccccc1Sc1cccc(O)c1.O=C(O)/C=C\C(=O)O | 7.03
O=C(CSC1=NS(=O)(=O)c2cc(Cl)ccc2N1)NCCc1ccccc1 | 15.4
O=C(c1ccco1)N1CCN(CCCCN2C(=O)c3ccccc3C2=O)CC1 | -40
Cc1cc(C)n(-c2nc(SCCN(C)C)c3c4c(sc3n2)COC(C)(C)C4)n1 | -59.1
CC(NC(=O)C(CC(=O)OC(C)(C)C)NC(=O)OC(C)(C)C)C(N)=O (centres unmarked) (Boc-Asp(OtBu)-Ala-NH2; configuration not given here) | -5.99
CCOc1ccccc1NC(=O)C(C)CC (centres unmarked) | -6.76
CCCCC1=CC2=CC(=O)C(C)(OC(=O)CC)C(=O)C2=CN1Cc1ccc(OC)cc1 (centres unmarked) | -55.1
CC(C)N(CCNCC(O)COc1ccc(C(C)(C)c2ccccc2)cc1)C(C)C.O=C(O)C(=O)O (centres unmarked) | -79

Compound | hERG current change (%, negative = inhibition) at 10uM [%]
O=C(Cn1nnc(-c2ccccc2)n1)NNC(=O)c1ccc(Br)cc1 | 17.6
Cc1cc(C)cc(NC(=S)NCCN(C2CCCCC2)C2CCCC2)c1 | -69.6
COc1ccc(N2CCN(C(CNS(=O)(=O)c3ccccc3)c3ccccc3)CC2)cc1 (centres unmarked) | -22.5
COc1ccc(C(=O)Nc2ccc([N+](=O)[O-])cn2)cc1OC | -22.6
CCCN(CCC)CC(O)Cn1c2ccccc2c2ccccc21 (centres unmarked) | -32.1
CCCOc1cccc(C(=O)N2CCN(C(=O)C3CCCO3)CC2)c1 (centres unmarked) | 7.15
CC(Sc1nnc(N)s1)C(=O)NCc1ccc2c(c1)OCO2 (centres unmarked) | 0.709
CC(=O)N1CCN(C(=O)c2ccc(-n3c(C)ccc3C)cc2)CC1 | -1.54
CC1(C)Cc2cccc(OCC(=O)NCc3ccccc3F)c2O1 | -5.79
CSc1nc2n(n1)C(c1cccc(F)c1)C(C(=O)Nc1ccc(C)cc1C)=C(C)N2 (centres unmarked) | -0.769
CN(C)CCN(Cc1cc2cc3c(cc2[nH]c1=O)OCO3)C(=S)NCc1ccco1 | -11.4
Cc1cccc(N(Cc2ccc(Cl)cc2)S(C)(=O)=O)c1 | 21.1
CN1CCN(C(=O)/C(=C/c2ccc(N(C)C)cc2)NC(=O)c2ccccc2)CC1 | -17.5
Cc1cc(Cl)cc(Br)c1OCCNCC(C)O (centres unmarked) | -18.7
COc1ccccc1CCNC(=O)CSc1nc(-c2ccco2)cc(C(F)(F)F)n1 | 27.1
CCCNCc1cc(OCC)c(OCC(=O)Nc2ccccc2)cc1Br | -24.7
CC(=O)Nc1ccccc1C(F)(F)F | 21.2
COC(=O)C1Cc2ccccc2CN1S(=O)(=O)c1ccc(C)cc1 (centres unmarked) | 1.57
